From PubChem
NPC1 promoter act: activators of NPC1 promoter | Huh7 NPC1 promoter luciferase reporter, 24 h | Potency, µM (doses to about 9.22 µM), usual class: activators | 320,000 compounds, 2.4% hits; note: nearly all actives have a fitted effect of over 60% in size
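Stably transfected Huh7 (NPC1 promoter→luciferase), 1500 cells/well in Opti-MEM + 10% FBS, 2 h settle, then compound 24 h at 37 °C. Luminescence after 10 min with Amplite reagent.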
SMN2 splice enh: SMN2 splice variant enhancement | AID 1458 | HEK293 SMN2-luciferase splicing reporter, luminescence, 30-36 h | 210,000 compounds, 2.8% hits | Potency, µM (top dose mostly 46.1 µM), usual class: activators; note: nearly all actives have a fitted effect of over 55% in size
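HEK293 cells carry an SMN2 […]–luciferase reporter in which exon 7 inclusion puts luciferase in frame. Cells were plated 10-12 h before compound addition, then incubated 30-36 h at 37C. ONE-Glo luminescence was read; sodium butyrate at 4.5 mM final served as control.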
ELG1 genotoxic: inducers of genotoxicity in HEK293T ELG1-luciferase cells; HEK293T ELG1-luciferase reporter, luminescence, 16 h; Potency, µM (doses to about 46 µM), actives largely listed as activators; 330,000 compounds, 1.3% hits; AID 504466; note: nearly all actives have a fitted effect of over 60% in size
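DMSO vehicle served as control against compound-treated ELG1-luciferase HEK293T cells; exposure lasted 16 hr at 37 °C and 5% CO2, followed by ONE-Glo luminescence detection after 30 min.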
Rab9 promoter act: activators of Rab9 promoter; Huh7 Rab9 promoter-luciferase reporter, luminescence, 24 h; Potency, µM (highest dose often 9.22 µM), actives largely listed as activators; 320,000 compounds, 2.8% hits; AID 485297; note: nearly all actives have a fitted effect of over 60% in size
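Huh7 cells stably carrying Rab9 promoter–luciferase reporter, plated 1500 cells/well, compound added after 2 h and incubated 24 h at 37 °C; luciferase luminescence then read after 10 min with detection reagent.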
FLuc counter: inhibits or activates purified firefly luciferase, miR-21 counter-screen; P08659; purified FLuc, Km substrates, luminescence inhibition; Potency, µM (highest dose often 57.5 µM), most hits filed as inhibitors; 360,000 compounds, 6.9% hits; AID 588342; note: nearly all actives have a fitted effect of over 55% in size
Target sequence (P08659 whole entry, looked up): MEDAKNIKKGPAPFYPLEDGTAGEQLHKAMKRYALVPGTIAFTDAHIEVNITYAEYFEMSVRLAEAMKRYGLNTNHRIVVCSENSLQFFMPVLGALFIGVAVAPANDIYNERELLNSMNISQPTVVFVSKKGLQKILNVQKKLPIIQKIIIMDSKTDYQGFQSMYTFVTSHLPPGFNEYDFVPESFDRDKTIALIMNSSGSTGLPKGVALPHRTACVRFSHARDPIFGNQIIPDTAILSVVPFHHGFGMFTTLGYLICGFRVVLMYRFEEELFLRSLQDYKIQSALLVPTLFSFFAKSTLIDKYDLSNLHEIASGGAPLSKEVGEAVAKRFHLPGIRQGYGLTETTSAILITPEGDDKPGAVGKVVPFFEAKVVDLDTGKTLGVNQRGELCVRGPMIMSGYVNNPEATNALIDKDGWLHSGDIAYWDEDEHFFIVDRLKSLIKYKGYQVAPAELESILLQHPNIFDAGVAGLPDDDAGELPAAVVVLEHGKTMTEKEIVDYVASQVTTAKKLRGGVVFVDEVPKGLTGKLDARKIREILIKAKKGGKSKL
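Purified P. pyralis luciferase, 10 nM final, with Km-level 10 uM D-luciferin and 10 uM ATP in 50 mM Tris acetate pH 7.5, 10 mM Mg acetate, 0.01% Tween-20, 0.05% BSA; 6-point qHTS titration about 60 µM downward; luminescence read.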
Hits are given with their value; - = inactive; ? = inconclusive; . = not tested or not shown; [ ] = remark or other dose. Sampled rows, rich in hits. Any-hit rate of the full collection: about 7.5%. Calls come from the whole dose curve; as a rule, active = well fitted curve in the direction sought with a large enough effect; inconclusive = small, poorly fitted or top-dose-only effect, or another doubt; inactive = no such curve, though single readings can be large; an effect the other way counts as inactive or inconclusive.

SMILES	NPC1 promoter act	SMN2 splice enh	ELG1 genotoxic	Rab9 promoter act	FLuc counter
COc1ccccc1-c1nnc(C2CCN(C(=O)c3cccc(Cl)c3)CC2)o1	.	-	.	.	-
O=C(COC(=O)c1ccco1)NCc1ccc(Cl)cc1Cl	.	.	-	.	.
CCOc1cc(C(=O)Nc2cc(C)on2)cc(OCC)c1OCC	-	?	-	-	-
Fc1ccc(N2CCN(C3=Nc4cccc5cccc3c45)CC2)cc1	-	-	-	-	15µM
COc1ccc2cc3cc(C(=O)N4CCCCCC4)oc3nc2c1	0.891µM	.	2.59µM	0.501µM	1.9µM
C/C(=N/OC(=O)c1ccccc1)c1oc(C)nc1C	-	.	-	-	12µM
N#C/C(=C\c1ccccc1O)C(=O)Nc1ccccn1	-	.	-	-	4.8µM
Cc1cccc(NC(=O)c2ccccc2NC(=O)CCC(=O)O)c1	-	-	-	-	-
CC(=O)N1CCc2cc(S(=O)(=O)CCC(=O)NCCc3ccccc3)ccc21	-	.	-	-	-
O=C(Nc1ccc(Oc2ncnc3cc(Cl)ccc23)nc1)c1ccc(F)cc1	-	.	-	-	-
C[C@@]12C[C@H](O)C3[C@H](CCC4=CC(=O)CC[C@]43C)[C@H]1CC[C@@H]2c1csc(N)n1 (stereo partly drawn)	.	-[9.22 µM]	.	.	.
O=C(c1ccc2c(c1)CCN2S(=O)(=O)c1ccc(Cl)cc1)N1CCN(c2ccccc2F)CC1	.	-	.	.	-
COc1cc(OC)cc(C(C(=O)NC2CCCCC2)N(C(=O)c2ccno2)c2ccccc2)c1 (stereo not drawn)	-	-	-	-	-
CCOC(=O)C1CCN(C(=O)c2ccc(NC(=O)c3nsc4ccccc34)cc2)CC1	.	.	.	.	15µM
CC(=O)NCCC(=O)Nc1cc(S(=O)(=O)N2CCOCC2)ccc1Oc1ccc(F)cc1	-	.	-	-	-
C/C(=N\Nc1cc(N2CCOCC2)ncn1)c1ccccc1	2.51µM	.	?	2.51µM	5.36µM
OC[C@@H](O)[C@@H](O)CCc1ccccc1	.	-	.	.	.
O=C(/C=C/c1ccccc1Cl)OCC(=O)c1ccc[nH]1	-	.	-	-	9.5µM
Nc1nc(SCCO)[nH]c(=O)c1NC(=O)c1ccccc1F	-	-	-	-	-
O=C(c1cccc(OCc2ccccc2)c1)N1CCOCC1	-	-	-	-	-
CC(=O)Nc1nc(-c2ccc3c(c2)CCO3)cs1	?	?	-	?	12µM
CCc1ccc(C(=O)Nn2cnc3ccccc3c2=O)cc1	2.51µM	.	?	2.24µM	8.49µM
Cc1cc(C(=O)Cn2nnc3ccccc3c2=O)c(C)n1-c1c(C)n(C)n(-c2ccccc2)c1=O	-	-	-	-	-
CN1C(=O)C(=O)/C(=C(/O)c2ccccc2)C1c1ccc([N+](=O)[O-])cc1 (stereo not drawn)	-	.	-	-	-
COc1ccc(-n2nc(C(=O)NCC(=O)N3CCCC3)c3ccccc3c2=O)c(OC)c1	-	.	-	-	13µM
SMILES	NPC1 promoter act	SMN2 splice enh	ELG1 genotoxic	Rab9 promoter act	FLuc counter
Cc1ccccc1Nc1c(-c2c[nH]c3ccccc23)nc2ccccn12	.	-	.	.	-
COc1cc(C)c(NC(=O)C2CCN(S(=O)(=O)c3cccs3)CC2)cc1OC	-	.	-	-	-
COc1ccccc1NC(=O)CCN1C(=O)c2ccccc2S1(=O)=O	-	-	-	-	-
CCn1c(SCC(=O)c2ccc(Cl)cc2)nnc1-c1cccs1	-	-	-	-	24µM
CCNC(=O)C1CCCN1S(=O)(=O)c1ccc2ccccc2c1 (stereo not drawn)	-	.	-	-	-
O=[N+]([O-])c1ccc2nc(-c3ccncc3)[nH]c2c1	?	.	?	-	16.9µM
COc1ccccc1Nc1nc(N)nc(CSc2nccn2C)n1	-	.	-	-	-
Cc1cc(NC(=O)c2cc3cccc([N+](=O)[O-])c3[nH]2)ccc1F	2.5µM	.	?	2.2µM	5.4µM
N/C(=N\OC(=O)c1ccc(Cl)cc1Cl)c1ccccc1	4.5µM	?	?	0.5µM	0.17µM
CCN1CCN(Cc2c(O)ccc3c2O/C(=C\c2ccc(C)cc2)C3=O)CC1	-	-	-	-	?
Cc1cccc(-n2cc(CN3CCN(c4ccccn4)CC3)c(-c3cccc(F)c3)n2)c1	-	.	-	-	?
O=C(Nc1ccccc1)N1CCCc2ccccc21	-	-	-	-	-
COc1ccc(NC(=S)Nc2cc(C)[nH]n2)cc1Cl	?	.	-	?	17µM
O=C(Nc1nc(-c2ccc(F)c(F)c2)cs1)c1ccc(OCC2CCCO2)cc1 (stereo not drawn)	-	.	-	-	-
O=C(NCCC(=O)N1CCN(c2ccc(F)cc2)CC1)c1ccco1	-	.	-	-	-
CC(=O)c1cccc(NC(=O)CSc2nnc(C(C)N(C)C)n2Cc2ccccc2)c1 (stereo not drawn)	-	.	-	-	-
CN(C)S(=O)(=O)Oc1cccc(C(=O)Nc2ccc([N+](=O)[O-])cc2)c1	-	-	-	?	13µM
CC(=O)Nc1ccc(S(=O)(=O)Nc2cccc(-c3ccc(N4CCCCCC4)nn3)c2)cc1	.	.	.	.	4.8µM
CCOC(=O)/C(C#N)=N\Nc1cc(Cl)ccc1OC	-	.	-	-	-
COc1cccc2cc(C(=O)NCCC3=CCCCC3)c(=O)oc12	-	-	-	-	?
Cc1cc(C(=O)N/N=C/c2ccc3c(c2)OCO3)c2ccccc2n1	-	.	-	-	-
Cc1nc2cc(NC(=O)c3ccc(Br)s3)ccc2s1	0.4µM	.	?	0.32µM	0.48µM
